# According to PubChem BioAssay (EPA / NIEHS):
# Inconclusive results are not listed. The source made the active and inactive calls. The calls were made as follows, unless noted: active = hit-call score of the fitted dose curve at least 0.9, where 1 is the maximum; inactive = score below 0.9.
# Columns and labels:
# [1] = target: Paired box protein Pax-6 (Homo sapiens) (UniProt P26367); assay: ATG_Pax6_CIS: Attagene CIS-FACTORIAL HepG2 Assay for human Paired Box 6 (PAX6) (AID 2282956); conditions: HepG2 CIS-FACTORIAL PAX6 reporter transcription, RNA readout; actives raise or lower the signal
# How it was run: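 Readout: reporter transcript fluorescence after RT-PCR and capillary electrophoresis. Cells: HepG2, transiently transfected with cis-regulated MRTUs. Exposure 24 h. Gain or loss of signal fitted bidirectionally relative to DMSO.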
# [2] = ATG_PXRE_CIS: Attagene CIS-FACTORIAL HepG2 Assay for human Pregnane X Receptor Element (PXRE) (AID 2282957); conditions: HepG2 Attagene CIS-FACTORIAL PXRE reporter, mRNA; actives raise or lower the signal
# How it was run: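 Endogenous transcription factor activity in HepG2 was gauged through induction of reporter mRNA driven by a cis-regulating promoter element, sampled 24 h post-treatment. Activity was fitted in both directions against DMSO negative control.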
# [3] = ATG_RORE_CIS: Attagene CIS-FACTORIAL HepG2 Assay for human RAR-related Orphan Receptor Element (RORE) (AID 2282959); conditions: HepG2 Attagene cis-factorial RORE reporter, mRNA; actives raise or lower the signal
# How it was run: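 HepG2 cells carrying transiently transfected cis-regulated reporter units; RORE-driven reporter mRNA quantified 24 h post-dosing by RT-PCR, 6-FAM primer extension, HpaI digestion and capillary electrophoresis. Bidirectional fit versus DMSO.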
# [4] = ATG_Sox_CIS: Attagene CIS-FACTORIAL HepG2 Assay for human SRY-box transcription factor (SOX) (AID 2282960); conditions: HepG2 Attagene cis-factorial SOX reporter, mRNA; actives raise or lower the signal
# How it was run: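 HepG2 cells transiently transfected with multiple cis-regulated reporter units, then dosed for 24 h. Reporter mRNA quantified by RT-PCR, fluorescent labelling, HpaI digestion and capillary electrophoresis; bidirectional fit versus DMSO.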
# [5] = target: Transcription factor Sp1 (Homo sapiens) (UniProt P08047); assay: ATG_Sp1_CIS: Attagene CIS-FACTORIAL HepG2 Assay for human Specificity Protein 1 (Sp1) (AID 2282961); conditions: HepG2 Sp1 cis-reporter transcription, actives raise or lower the signal
# How it was run: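 HepG2 cells transiently transfected with multiplexed cis-regulated reporter constructs, chemical exposure 24 h. Reporter mRNA quantified by RT-PCR with capillary electrophoresis; bidirectional fit relative to DMSO.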
# [6] = target: Signal transducer and activator of transcription 3 (Homo sapiens) (UniProt P40763); assay: ATG_STAT3_CIS: Attagene CIS-FACTORIAL HepG2 Assay for human Signal Transducer and Activator of Transcription 3 (STAT3) (AID 2282963); conditions: HepG2, Attagene cis-factorial STAT3 reporter transcription; actives raise or lower the signal
# How it was run: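 Cis-factorial format: endogenous transcription factors in HepG2 drive transfected reporter units. After 24 h treatment, reporter RNA was reverse-transcribed, amplified, FAM-labelled and HpaI-digested before CE analysis; activity scored in both directions against DMSO.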
# [7] = ATG_TCF_b_cat_CIS: Attagene CIS-FACTORIAL HepG2 Assay for human T-Cell-Factor with beta-catenin (TCF/b-cat) (AID 2282965); conditions: HepG2 TCF/beta-catenin cis-reporter transcription, actives raise or lower the signal
# How it was run: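 Endogenous transcription factor activity is captured through cis-promoter reporter constructs transiently introduced into human HepG2 liver cells. Induced reporter mRNA is measured after 24 h and fitted bidirectionally relative to DMSO.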
# [8] = ATG_TAL_CIS: Attagene CIS-FACTORIAL HepG2 Assay for human TAL Basal Promoter (AID 2282966); conditions: HepG2 Attagene cis-factorial TAL promoter reporter; actives raise or lower the signal;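 also: background control endpoint measuring basal TAL promoter reporter mRNA not a specific factor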
# How it was run: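 Endogenous transcription-factor activity is sensed in HepG2 cells through transfected cis-promoter reporter constructs. After 24 h dosing, reporter transcripts are quantified by RT-PCR and capillary electrophoresis. Gain or loss of signal is fitted relative to DMSO.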
# [9] = ATG_TGFb_CIS: Attagene CIS-FACTORIAL HepG2 Assay for human Transforming Growth Factor (TGF) (AID 2282967); conditions: HepG2 Attagene CIS TGFb reporter, mRNA transcription; actives raise or lower the signal
# How it was run: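 Liver HepG2 line, cis-factorial reporter panel, 24 h dosing. Quantitation: RT-PCR products labeled with 6-FAM, cut with HpaI, resolved by capillary electrophoresis; DMSO-referenced bidirectional analysis.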
# [10] = ATG_VDRE_CIS: Attagene CIS-FACTORIAL HepG2 Assay for human Vitamin D Receptor Element (VDRE) (AID 2282968); conditions: HepG2 VDRE cis-reporter transcription, actives raise or lower the signal
# How it was run: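 Measures endogenous factor activity through cis-element-driven reporter transcripts in transiently transfected HepG2. Cells are treated 24 h; reporter mRNA is quantified by RT-PCR and capillary electrophoresis; fitting is bidirectional.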
# [11] = target: Nuclear receptor subfamily 1 group I member 3 (Homo sapiens) (UniProt Q14994); assay: ATG_CAR_TRANS: Attagene TRANS-FACTORIAL HepG2 Assay for human Constitutive Androstane Receptor (CAR) (AID 2282969; active = hit-call score of the fitted dose curve at least 0.9, where 1 is the maximum;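 also: activators raise reporter mRNA above DMSO so AC50 marks induction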); conditions: HepG2 Attagene TRANS-FACTORIAL CAR reporter
# How it was run: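 Signal is reporter mRNA induction relative to DMSO, measured 24 h after dosing by RT-PCR with fluorescent primer extension and capillary electrophoresis. Human HepG2 liver cells carried transiently transfected chimeric NR-Gal4/GAL4-UAS reporter constructs.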
# [12] = target: X-box-binding protein 1 (Homo sapiens) (UniProt P17861); assay: ATG_Xbp1_CIS: Attagene CIS-FACTORIAL HepG2 Assay for human X-box Binding Protein 1 (XBP1) (AID 2282972); conditions: HepG2 XBP1 cis-element reporter, Attagene multiplex; actives raise or lower the signal
# How it was run: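 Read-out: fluorescent reporter mRNA fragments resolved by capillary electrophoresis after RT-PCR. Human HepG2 liver cells carried transfected cis-promoter reporter units and were exposed to chemicals for 24 hours. Gain or loss of signal fitted relative to DMSO baseline.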
# [13] = ATG_M_19_TRANS: Attagene TRANS-FACTORIAL HepG2 Assay for M19 Transcription Factor (Internal Marker) (AID 2282974; active = hit-call score of the fitted dose curve at least 0.9, where 1 is the maximum); conditions: HepG2 Attagene TRANS-FACTORIAL M19 internal marker reporter
# How it was run: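 HepG2 transiently transfected with GAL4-UAS multiplex reporter constructs, exposed 24 h; reporter RNA quantified by RT-PCR, 6-FAM labeling, HpaI digestion and capillary electrophoresis; internal background marker fitted upward versus DMSO.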
# [14] = ATG_GAL4_TRANS: Attagene TRANS-FACTORIAL HepG2 Assay for GAL4 (Internal Marker) (AID 2282976; active = hit-call score of the fitted dose curve at least 0.9, where 1 is the maximum); conditions: HepG2 Attagene TRANS GAL4 internal marker reporter
# How it was run: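 Fluorescence from capillary electrophoresis of labelled RT-PCR products quantifies reporter mRNA induction after 24 h dosing of HepG2 cells carrying transfected GAL4-UAS reporter transcription units. Vehicle DMSO serves as baseline.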
# [15] = ATG_TA_CIS: Attagene CIS-FACTORIAL HepG2 Assay for human TA Basal Promoter (AID 2282964); conditions: HepG2 Attagene CIS-factorial TA basal promoter reporter; actives raise or lower the signal
# How it was run: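 Background internal-marker endpoint from a 52-component HepG2 cis-reporter panel. Cells treated 24 h; reporter transcripts quantified via RT-PCR and CE fluorescence against DMSO baseline.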
# [16] = ATG_SREBP_CIS: Attagene CIS-FACTORIAL HepG2 Assay for human Sterol Regulatory Element Binding (SREBP) (AID 2282962); conditions: HepG2 Attagene cis-factorial SREBP reporter, mRNA; actives raise or lower the signal
# How it was run: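 Readout: fluorescent reporter-transcript peaks resolved by capillary electrophoresis after RT-PCR. Cells were human HepG2 carrying transfected cis-promoter reporter constructs, dosed for 24 h. Gain or loss of signal was fitted against DMSO controls.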
# [17] = target: Estrogen-related receptor gamma (Homo sapiens) (UniProt P62508); assay: ATG_ERRg_TRANS: Attagene TRANS-FACTORIAL HepG2 Assay for human Estrogen-Related Receptor gamma (ERRg) (AID 2282977; active = hit-call score of the fitted dose curve at least 0.9, where 1 is the maximum;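 also: hits increase reporter signal over DMSO so potencies reflect activators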); conditions: HepG2 Attagene TRANS reporter, ERRg transactivation
# How it was run: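 Exogenous NR-Gal4 chimera activity was assessed in HepG2 cells bearing transfected GAL4-UAS reporters. After 24 h dosing, total RNA underwent RT-PCR, fluorescent primer extension and HpaI digestion before capillary electrophoresis, with gain of signal scored against DMSO.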
# [18] = ATG_PPRE_CIS: Attagene CIS-FACTORIAL HepG2 Assay for human Peroxisome Proliferator-activated Response Element (PPRE) (AID 2282958); conditions: HepG2 PPRE cis-element reporter, Attagene transcription factor profiling; actives raise or lower the signal
# How it was run: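 HepG2 cells are transiently transfected with multiplexed cis-promoter reporter units to report endogenous PPAR activity. After 24 h dosing, reporter mRNA is read by RT-PCR and capillary electrophoresis. Fitting is bidirectional against DMSO.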
# [19] = target: Steroid hormone receptor ERR1 (Homo sapiens) (UniProt P11474); assay: ATG_ERRa_TRANS: Attagene TRANS-FACTORIAL HepG2 Assay for human Estrogen-Related Receptor alpha (ERRa) (AID 2282971; active = hit-call score of the fitted dose curve at least 0.9, where 1 is the maximum); conditions: HepG2 Attagene TRANS reporter, ERRa transactivation
# How it was run: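 HepG2 cells were transiently transfected with multiple GAL4-UAS reporter units, then dosed with compound for 24 h. Total RNA was reverse-transcribed, reporter cDNA PCR-amplified and fluorescently labelled, and fragments resolved by capillary electrophoresis; induction was compared with DMSO.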
# X-box-binding protein 1 (Homo sapiens), sequence (P17861 whole entry, looked up, the tested form may be a part): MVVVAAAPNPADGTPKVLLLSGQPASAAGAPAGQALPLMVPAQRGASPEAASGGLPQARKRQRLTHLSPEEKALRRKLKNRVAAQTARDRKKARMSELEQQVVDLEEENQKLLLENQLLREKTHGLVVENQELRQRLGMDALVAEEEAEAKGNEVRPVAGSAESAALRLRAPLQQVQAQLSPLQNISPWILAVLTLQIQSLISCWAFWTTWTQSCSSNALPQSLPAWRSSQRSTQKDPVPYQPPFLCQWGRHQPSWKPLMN
# Paired box protein Pax-6 (Homo sapiens), sequence (P26367 whole entry, looked up): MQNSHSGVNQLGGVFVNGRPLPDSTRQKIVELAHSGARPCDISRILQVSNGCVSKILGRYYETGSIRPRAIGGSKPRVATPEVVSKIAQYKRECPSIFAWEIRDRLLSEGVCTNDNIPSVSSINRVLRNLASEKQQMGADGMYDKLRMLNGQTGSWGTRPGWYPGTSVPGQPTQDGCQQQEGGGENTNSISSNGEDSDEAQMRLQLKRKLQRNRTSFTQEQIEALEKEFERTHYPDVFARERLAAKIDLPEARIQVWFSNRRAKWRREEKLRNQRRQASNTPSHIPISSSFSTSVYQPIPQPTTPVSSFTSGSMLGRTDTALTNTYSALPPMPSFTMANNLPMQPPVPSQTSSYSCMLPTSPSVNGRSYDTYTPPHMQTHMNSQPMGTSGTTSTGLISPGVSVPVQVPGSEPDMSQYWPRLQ
# Signal transducer and activator of transcription 3 (Homo sapiens), sequence (P40763 whole entry, looked up): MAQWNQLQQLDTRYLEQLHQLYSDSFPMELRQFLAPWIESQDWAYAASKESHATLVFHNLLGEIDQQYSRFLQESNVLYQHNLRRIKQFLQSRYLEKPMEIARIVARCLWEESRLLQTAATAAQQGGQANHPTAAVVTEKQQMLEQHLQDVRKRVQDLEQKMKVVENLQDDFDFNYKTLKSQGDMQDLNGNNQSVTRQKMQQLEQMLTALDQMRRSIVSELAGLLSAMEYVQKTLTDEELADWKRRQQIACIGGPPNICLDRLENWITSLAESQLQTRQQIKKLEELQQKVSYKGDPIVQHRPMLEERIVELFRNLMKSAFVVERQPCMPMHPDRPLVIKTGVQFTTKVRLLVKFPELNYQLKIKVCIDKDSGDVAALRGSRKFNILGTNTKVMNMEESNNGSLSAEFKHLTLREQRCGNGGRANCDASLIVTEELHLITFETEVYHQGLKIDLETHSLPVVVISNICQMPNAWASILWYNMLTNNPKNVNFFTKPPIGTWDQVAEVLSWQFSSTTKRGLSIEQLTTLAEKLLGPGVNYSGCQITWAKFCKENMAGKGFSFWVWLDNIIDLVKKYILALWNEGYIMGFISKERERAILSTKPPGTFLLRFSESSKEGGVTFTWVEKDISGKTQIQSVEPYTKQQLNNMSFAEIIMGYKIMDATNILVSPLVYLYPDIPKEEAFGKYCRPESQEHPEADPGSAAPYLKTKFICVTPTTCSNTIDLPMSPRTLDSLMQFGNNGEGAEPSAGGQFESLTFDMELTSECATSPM
# Nuclear receptor subfamily 1 group I member 3 (Homo sapiens), sequence (Q14994 whole entry, looked up, the tested form may be a part): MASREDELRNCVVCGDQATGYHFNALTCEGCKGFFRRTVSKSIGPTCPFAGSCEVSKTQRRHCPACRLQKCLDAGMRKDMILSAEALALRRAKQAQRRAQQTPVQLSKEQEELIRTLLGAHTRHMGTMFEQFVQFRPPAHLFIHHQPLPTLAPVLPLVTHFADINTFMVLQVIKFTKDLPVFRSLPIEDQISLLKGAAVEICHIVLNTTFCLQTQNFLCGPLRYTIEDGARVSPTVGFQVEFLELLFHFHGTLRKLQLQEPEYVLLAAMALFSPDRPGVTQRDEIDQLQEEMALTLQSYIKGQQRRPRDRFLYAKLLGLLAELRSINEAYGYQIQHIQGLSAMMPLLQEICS
# Transcription factor Sp1 (Homo sapiens), sequence (P08047 whole entry, looked up): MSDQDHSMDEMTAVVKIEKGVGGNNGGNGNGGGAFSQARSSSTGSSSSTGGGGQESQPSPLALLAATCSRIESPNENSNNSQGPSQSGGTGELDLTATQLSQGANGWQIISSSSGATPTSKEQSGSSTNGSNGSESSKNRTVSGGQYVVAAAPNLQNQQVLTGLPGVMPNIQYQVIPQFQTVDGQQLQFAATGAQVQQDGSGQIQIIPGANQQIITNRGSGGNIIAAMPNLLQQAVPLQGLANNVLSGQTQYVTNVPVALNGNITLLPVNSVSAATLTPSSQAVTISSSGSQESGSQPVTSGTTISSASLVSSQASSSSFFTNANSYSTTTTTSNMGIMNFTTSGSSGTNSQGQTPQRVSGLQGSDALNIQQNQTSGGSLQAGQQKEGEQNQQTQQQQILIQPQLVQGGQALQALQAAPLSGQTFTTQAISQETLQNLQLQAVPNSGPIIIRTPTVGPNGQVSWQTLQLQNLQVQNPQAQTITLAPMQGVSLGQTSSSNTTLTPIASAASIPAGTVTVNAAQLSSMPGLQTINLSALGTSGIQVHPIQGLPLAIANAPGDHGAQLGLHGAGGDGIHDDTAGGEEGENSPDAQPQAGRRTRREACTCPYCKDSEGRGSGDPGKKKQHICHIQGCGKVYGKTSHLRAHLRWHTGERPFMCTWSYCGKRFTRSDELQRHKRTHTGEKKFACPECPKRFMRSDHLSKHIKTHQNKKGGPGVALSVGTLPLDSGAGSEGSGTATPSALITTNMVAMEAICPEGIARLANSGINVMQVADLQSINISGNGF
# Estrogen-related receptor gamma (Homo sapiens), sequence (P62508 whole entry, looked up, the tested form may be a part): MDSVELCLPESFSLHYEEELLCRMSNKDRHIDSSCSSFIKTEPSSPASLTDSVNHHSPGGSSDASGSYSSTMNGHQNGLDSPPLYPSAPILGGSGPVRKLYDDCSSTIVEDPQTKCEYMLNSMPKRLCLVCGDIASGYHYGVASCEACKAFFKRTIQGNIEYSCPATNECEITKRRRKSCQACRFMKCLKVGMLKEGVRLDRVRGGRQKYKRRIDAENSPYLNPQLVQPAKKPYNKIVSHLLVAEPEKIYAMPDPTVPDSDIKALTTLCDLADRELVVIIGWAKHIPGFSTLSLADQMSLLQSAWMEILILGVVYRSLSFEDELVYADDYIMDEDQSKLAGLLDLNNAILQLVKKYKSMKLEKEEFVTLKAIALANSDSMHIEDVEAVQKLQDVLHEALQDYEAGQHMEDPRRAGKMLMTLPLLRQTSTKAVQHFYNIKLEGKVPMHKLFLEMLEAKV
# Steroid hormone receptor ERR1 (Homo sapiens), sequence (P11474 whole entry, looked up, the tested form may be a part): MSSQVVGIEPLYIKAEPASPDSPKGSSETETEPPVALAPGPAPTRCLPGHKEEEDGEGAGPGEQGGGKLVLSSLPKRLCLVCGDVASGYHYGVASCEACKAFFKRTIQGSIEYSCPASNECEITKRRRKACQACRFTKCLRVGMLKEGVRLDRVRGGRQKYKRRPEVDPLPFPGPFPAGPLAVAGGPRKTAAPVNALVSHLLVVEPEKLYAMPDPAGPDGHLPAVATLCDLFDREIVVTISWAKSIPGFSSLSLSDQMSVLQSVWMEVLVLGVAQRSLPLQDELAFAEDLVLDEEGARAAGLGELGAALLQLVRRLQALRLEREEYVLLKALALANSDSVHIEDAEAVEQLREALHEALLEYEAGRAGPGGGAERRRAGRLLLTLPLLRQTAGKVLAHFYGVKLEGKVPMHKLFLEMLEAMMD
structure (smiles),measurement,setting,value
CC(=O)O[C@H]1C[C@@H]2CC[C@@]1(C)C2(C)C,outcome,[1],inactive
same,outcome,[2],inactive
same,outcome,[3],inactive
same,outcome,[4],inactive
same,outcome,[5],inactive
same,outcome,[6],inactive
same,outcome,[7],inactive
same,outcome,[8],inactive
same,outcome,[9],inactive
same,outcome,[10],inactive
same,outcome,[11],inactive
same,outcome,[12],inactive
same,outcome,[13],inactive
same,outcome,[14],inactive
CC/C=C\CCOC(=O)CC,outcome,[1],inactive
same,outcome,[2],inactive
same,outcome,[4],inactive
same,outcome,[5],inactive
same,outcome,[6],inactive
same,outcome,[15],inactive
same,outcome,[7],inactive
same,outcome,[8],inactive
same,outcome,[9],inactive
same,outcome,[12],inactive
same,outcome,[13],inactive
CC(C)(C)C1=CC(=O)C(C(C)(C)C)=CC1=O,AC50,[1],61.5 µM (active)
same,AC50,[2],1.29 µM (active)
same,outcome,[3],inactive
same,outcome,[4],inactive
same,AC50,[16],25.7 µM (active)
same,outcome,[6],inactive
same,outcome,[15],inactive
same,AC50,[7],50 µM (active)
same,outcome,[8],inactive
same,outcome,[9],inactive
same,AC50,[10],19.7 µM (active)
same,AC50,[11],20.1 µM (active)
same,outcome,[12],inactive
same,outcome,[17],inactive
C[C@H](CCC(=O)NCC(=O)O)[C@H]1CC[C@H]2[C@@H]3[C@H](O)C[C@@H]4C[C@H](O)CC[C@]4(C)[C@H]3C[C@H](O)[C@]12C,outcome,[1],inactive
same,outcome,[2],inactive
same,outcome,[3],inactive
same,outcome,[4],inactive
same,outcome,[5],inactive
same,outcome,[6],inactive
same,outcome,[15],inactive
same,outcome,[7],inactive
same,outcome,[8],inactive
same,outcome,[9],inactive
same,outcome,[10],inactive
same,outcome,[12],inactive
same,outcome,[13],inactive
BrCc1cccc(Oc2ccccc2)c1,outcome,[1],inactive
same,outcome,[18],inactive
same,outcome,[3],inactive
same,outcome,[4],inactive
same,outcome,[5],inactive
same,outcome,[16],inactive
same,outcome,[6],inactive
same,outcome,[15],inactive
same,AC50,[7],100 µM (active)
same,outcome,[8],inactive
same,outcome,[9],inactive
same,outcome,[10],inactive
same,outcome,[11],inactive
same,outcome,[12],inactive
same,outcome,[13],inactive
same,outcome,[14],inactive
same,outcome,[17],inactive
CCCCCCC(O)CCCCCCCCCCC(=O)O (configuration not stated),outcome,[1],inactive
same,outcome,[2],inactive
same,outcome,[3],inactive
same,outcome,[4],inactive
same,outcome,[16],inactive
same,outcome,[6],inactive
same,outcome,[15],inactive
same,outcome,[7],inactive
same,outcome,[8],inactive
same,outcome,[9],inactive
same,outcome,[10],inactive
same,outcome,[11],inactive
same,outcome,[19],inactive
same,outcome,[12],inactive
same,outcome,[17],inactive
N#Cc1cscn1,outcome,[1],inactive
same,AC50,[2],71.7 µM (active)
same,outcome,[3],inactive
same,outcome,[4],inactive
same,outcome,[5],inactive
same,outcome,[6],inactive
same,outcome,[15],inactive
same,outcome,[7],inactive
same,outcome,[8],inactive
same,outcome,[9],inactive
same,outcome,[11],inactive
same,outcome,[12],inactive
same,outcome,[14],inactive
CN(C)c1ccncc1,outcome,[1],inactive
same,AC50,[2],71.6 µM (active)
same,outcome,[3],inactive
same,outcome,[4],inactive
same,outcome,[16],inactive
same,outcome,[6],inactive
same,outcome,[15],inactive
same,outcome,[7],inactive
same,outcome,[8],inactive
same,outcome,[9],inactive
same,outcome,[10],inactive
same,outcome,[19],inactive
same,outcome,[12],inactive
same,outcome,[13],inactive
same,outcome,[17],inactive
